# Source: PubChem BioAssay (National Center for Advancing Translational Sciences (NCATS))
# CtBP-E1A inh = blocks the CtBP interaction with E1A | AlphaScreen GST-E1A/His-CtBP binding, 1536-well; hits give low values | activity change, % (concentration not given with the values) | 340,000 tested, 0.49% active | AID 651724; in the data active = activity change below about -65%; inconclusive = mostly about -30% to -63%
#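 Protein mix (5X: 125 nM each GST-E1A, His-CtBP) was incubated with pinned compound 2 h at 37 deg C in dark, in 50 mM Tris pH 8.0 buffer with 300 mM NaCl. Glutathione donor and nickel acceptor beads followed; AlphaScreen signal read after 1 h.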
# Eya2 phos inh = blocks the phosphatase activity of human Eya2; O00167; recombinant Eya2, OMFP fluorescence dephosphorylation (OMFP is methylfluorescein phosphate); Potency, µM (series often up to 76.9 µM), actives largely listed as inhibitors; 330,000 tested, 0.006% active; AID 488837
#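 Eya2 (0.2 uM) preincubated 10 min at ambient with compound, then OMFP substrate added at 50 uM; 10 min reaction in 50 mM HEPES pH 7.5, 50 mM NaCl, 5 uM MgCl2, 0.05% BSA, 1 mM DTT. Fluorescence read at Ex 485/Em 525 nm.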
# Six1-Eya2 inh = Six1/Eya2 interaction inhibition. Q15475+O00167. AlphaScreen GST-Six1/His-Eya2 binding, biochemical; hits give low values. activity change, % (no concentration beside the values). 360,000 tested, 0.56% active. AID 651725; in the data active = activity change below about -65%; inconclusive = mostly about -30% to -63%
#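 Compounds are tested against tagged Six1 and Eya2 proteins bridged by glutathione donor and nickel acceptor beads; after a one-hour incubation at 37 °C without light, AlphaScreen emission is recorded.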
# GALK inh = blocks human galactokinase activity; P51570; Purified GALK, Kinase-Glo residual ATP luminescence; Potency, µM (series often up to 57.5 µM), most hits filed as inhibitors; 270,000 tested, 0.007% active
# Target sequence (P51570 whole entry, looked up): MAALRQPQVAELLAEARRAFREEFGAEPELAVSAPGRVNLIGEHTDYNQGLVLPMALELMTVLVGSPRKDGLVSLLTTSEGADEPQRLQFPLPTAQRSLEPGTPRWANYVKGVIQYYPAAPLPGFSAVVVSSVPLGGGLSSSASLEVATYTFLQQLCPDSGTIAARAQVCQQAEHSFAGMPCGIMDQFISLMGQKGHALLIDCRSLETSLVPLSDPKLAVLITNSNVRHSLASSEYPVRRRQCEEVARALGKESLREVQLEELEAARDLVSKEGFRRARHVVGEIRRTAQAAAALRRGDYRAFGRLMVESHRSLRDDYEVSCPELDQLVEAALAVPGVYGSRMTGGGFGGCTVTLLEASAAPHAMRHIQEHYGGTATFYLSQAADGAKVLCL
#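 Kinase-Glo Plus luminescence measured ATP left after a 1 h room-temperature reaction. The reaction used 5 nM GALK, 100 uM galactose and 35 uM ATP at pH 8.0 (20 mM HEPES, 5 mM MgCl2, 60 mM NaCl, 1 mM DTT, 0.01% BSA).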
# TrxR1 inh = inhibitors of rat thioredoxin reductase 1; O89049; recombinant rTrxR1, NADPH fluorescence consumption, selenite substrate; Potency, µM (highest dose often 114 µM), usual class: inhibitors; 390,000 tested, 1% active; AID 588453; note: nearly all actives have a fitted effect of over 65% in size
#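 Rat TrxR1 (90 nM in the dispensed reagent) was pre-reduced with 400 uM NADPH for 5 min at room temperature, then incubated with compound for 15 min. After 400 uM selenite was added, NADPH fluorescence (Ex 340/Em 450 nm) was followed for 8 min.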
# TrxR1 substrate = rat thioredoxin reductase 1 substrate activity. purified TrxR1 substrate turnover, NADPH consumption readout. AID 588456. O89049. 390,000 tested, 0.01% active. Potency, µM (top dose mostly 114 µM); note: nearly all actives have a fitted effect of over 50% in size
#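 Rat TrxR1, dispensed at 90 nM, was prereduced with 400 uM NADPH (final) for 5 min at ~22 deg C, then incubated with compound 15 min before 400 uM selenite. A first-read NADPH fluorescence drop versus no-compound background flagged substrates.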
# A number is an active result; - = inactive; ? = inconclusive; . = not tested or not shown; ! = not confirmed by another sample; [ ] = remark or other dose. Rows were chosen to be rich in hits. Some 1.5% of all compounds tested hit in one or more screens of this group. Unless noted, calls come from the whole dose curve; as a rule, active = well fitted curve in the direction sought with a large enough effect; inconclusive = small, poorly fitted or top-dose-only effect, or another doubt; inactive = no such curve, though single readings can be large; an effect the other way counts as inactive or inconclusive.
SMILES,CtBP-E1A inh,Eya2 phos inh,Six1-Eya2 inh,GALK inh,TrxR1 inh,TrxR1 substrate
O=S(=O)(NCC(c1cccs1)S(=O)(=O)c1ccccc1)c1ccc(F)cc1 (stereo not given),.,.,.,.,13µM,-
O=C(/C=C/c1ccco1)Nc1ccc2nn(-c3ccccc3)nc2c1,-,-,-,-,56µM,-
O=C(c1cccs1)c1no[n+]([O-])c1C(=O)c1cccs1,-,-,-,-,0.708µM,-
Cc1ccc(-c2ccc(/C=N\NC(=O)c3cc4c(ccc5ccccc54)o3)o2)cc1[N+](=O)[O-],-,-,-,-,-,-
COc1cc(C(C2C(=O)CC(C)(C)CC2=O)C2C(=O)CC(C)(C)CC2=O)ccc1OC(C)=O,-,.,-,.,?,-
Cc1ccc(NC(=S)c2ccncc2)c(C)c1,.,-,-,-,20µM,-
O=C(CN1CCOCC1)N/N=C/C(Br)=C\c1ccccc1,-81,-,-,-,-,-
CSc1nc(O)c(C(c2ccc(OC(C)C)cc2)c2c(O)nc(SC)[nH]c2=O)c(=O)[nH]1,-,.,-,.,11µM,-
CN(Cc1ccco1)c1ncnc2ccc(-c3ccc4c(c3)OCCO4)cc12,.,-,.,.,.,.
CCCOc1ccc(/C=N/Nc2cc(N3CCOCC3)ncn2)c(O)c1,.,-,-,-,-,-
Cc1ccc(NC(=S)c2nc3ccccc3[nH]2)cc1,-72.1,-,-80.6,-,-,-
CC(=O)CCc1oc2ccc(C)cc2c1-c1ccc(C)o1,-,-,-,-,?,-
CCc1nnc(NC(=O)CSc2ccc(-c3ccco3)nn2)s1,-,-,-,-,-,-
O=C(c1cc(-c2ccccc2O)on1)N1CCCCC1,.,.,.,.,-,-
Cc1ccc(-n2cnc3cc(C(=O)NCc4ccccc4Cl)ccc32)c(C)c1,.,.,.,.,-,-
Cc1ccc(OCC(=O)Nn2cnnc2)c(Br)c1,-,-,-,-,-,-
C=C[C@@H]1c2cc(C)ccc2N(S(=O)(=O)c2ccc(C)cc2)[C@H](c2ccc(C(C)(F)F)cc2)C1(C#N)C#N,.,.,.,.,-,-
CCOC(=O)c1ccc(-n2c(CCC(=O)O)ccc2-c2ccccc2)cc1O,.,.,.,.,50.1µM,-
CCc1ccccc1Nc1nn2c(=O)c3ccc(C(=O)NCc4ccccn4)cc3nc2s1,-79,?,?,-,-,-
Cc1c(CCC(=O)O)c(=O)oc2c(C)c3occ(-c4ccc(Br)cc4)c3cc12,-84,-,-85,-,-,-
CCCCN1C(=O)c2[nH]nc(-c3ccccc3O)c2C1c1ccc(C(C)(C)C)cc1 (stereo not given),.,.,.,.,-,-
O=C1S/C(=C/c2ccc(N3CCOCC3)o2)C(=O)N1Cc1c(F)cccc1Cl,-,-,-,-,8.9µM,-
Cc1cc(S(=O)(=O)NCC(c2ccco2)S(=O)(=O)c2cccs2)ccc1F (stereo not given),.,.,.,.,0.35µM,-
Nc1[nH]c(N=NC(=O)c2ccccc2O)c2ccccc12,?,-,-77.7,-,-,-
COc1cc(/C=N\NC(=O)c2ccc(Cn3nc([N+](=O)[O-])c(Cl)c3C)o2)ccc1O,-84,-,-83,-,-,-
SMILES,CtBP-E1A inh,Eya2 phos inh,Six1-Eya2 inh,GALK inh,TrxR1 inh,TrxR1 substrate
COc1ccc(C2C(C#N)=C(N)Oc3cc(O)ccc32)cc1C (stereo not given),.,-,-,-,16µM,-
COc1cc(N/N=C/c2ccc(N(C)C)cc2)ncn1,.,-,-,-,-[0.0914 µM],-
CCOC(=O)c1cc(C#N)c(=S)[nH]c1C,-,-,-,-,7.94µM,-
C=Cc1ccc(CSc2nc(-c3ccc(C)cc3)nc3c2Cc2c(CO)cnc(C)c2O3)cc1,.,.,.,.,-,-
O=C(/C=C/c1ccccc1Cl)c1cccnc1,-,-,-,-,7.08µM,-
Cc1ccc(-c2nc3ccc(Cl)cn3c2Nc2ccccc2)o1,.,.,.,.,?,-
Cc1nc2ccccc2n1CCC(=O)O,-,-,-,-,-,-
O=C1OC(c2cccs2)=N/C1=C/c1ccc(-c2cccc(C(=O)O)c2)o1,-,-,-,-,35µM,-
Nc1ccc(N=Nc2ccccc2O)c(N)c1,?,.,?,.,-,-
Oc1[nH]c2ccccc2c1N=Nc1ccccn1,-,.,-,.,-,-
CN(C)CCN(Cc1ccccc1)S(=O)(=O)c1ccc(-c2cc(C(F)(F)F)on2)s1,.,.,.,.,-,-
CN(C)c1ccc(C(c2ccc(N(C)C)cc2)c2ccc([N+](=O)[O-])cc2)cc1,?,-,-83,-,-,-
Cc1cc2nc(-c3ccc(SCC(=O)N4CCN(C(=O)c5ccco5)CC4)nc3)[nH]c2cc1C,-,-,-,-,13µM,-
c1ccc(-c2n[nH]c(-c3ccccn3)n2)nc1,-95,-,-92,-,-,-
Cc1nnc(NC(=O)CSc2ccc(-c3ccco3)nn2)s1,-,-,-,-,17.8µM,-
COc1cccc(/C=N/NC(=O)C(=O)N2CCCC2)c1OC,-,-,-,-,-,-
COc1cc(-c2nc3sccn3c2Nc2c(C)cccc2C)ccc1O,.,.,.,.,15.8µM,-
CCOC(=O)c1c(-c2ccc(C)o2)csc1NC(=O)COC(=O)c1cccs1,-,-,-,-,?,-
COc1ccccc1-c1cc(C(F)(F)F)nc(S(=O)(=O)CCCC(=O)Nc2cc(OC)c(OC)c(OC)c2)n1,.,.,.,.,22.4µM,-
CCN(CC)c1nn2c(=O)c(C(=O)NCc3ccccc3Br)cnc2s1,.,.,.,.,-,-
CC(=O)NNC(=S)NC(=O)c1cccc([N+](=O)[O-])c1,-,-,-,-,50.1µM,-
Cc1cccc(Cn2cccc2CNS(=O)(=O)c2ccc(C)c(C)c2)c1,.,.,.,.,-,-
O=C(CC(Nc1ccccc1Cl)C(=O)O)c1ccccc1 (stereo not given),-,-,-,-,4.5µM,-
Cc1c(Cl)cccc1NC(=O)CSc1cc(-c2ccccc2)ncn1,.,.,.,.,-,-
COC(=O)c1sc2cc(C(F)(F)F)cnc2c1-c1cccnc1,-,-,-72.1,-,-,-
SMILES,CtBP-E1A inh,Eya2 phos inh,Six1-Eya2 inh,GALK inh,TrxR1 inh,TrxR1 substrate
O=C(C=Cc1cccc(Cl)c1)c1ccccc1,-,.,-,.,39.8µM,-
COc1ccc(/C=C/C(=O)NC(=S)Nc2ccc(S(=O)(=O)Nc3cc(C)on3)cc2)cc1,-,-,-,-,?,-
CCn1c2c(c(=O)n3ncc(C(=O)Nc4ccc(F)cc4Cl)c13)CN(Cc1ccc(OC)cc1)CC2,.,.,.,.,-,-
Cc1cccc(C)c1NC(=O)CNC(=O)c1ccc(S(=O)(=O)NCc2ccco2)cc1,-,-,-,.,28.2µM,-
COc1ccc(OC)c(NC(=O)CSc2ccc(-c3ccco3)nn2)c1,-,-,-,-,4µM,-
COc1cccc(-c2nc(NCc3cccnc3)c3ccccc3n2)c1O,-,-,-,-,-,-
CSC1=C(C#N)C(c2ccccc2Cl)C2=C(CCCC2=O)N1 (stereo not given),.,-[15.4 µM],.,-,.,.
COc1ccc(-c2cc3ccccc3oc2=O)cc1,-,.,-,.,-,-
Cc1ccc(NC(=S)Nc2cccc3cnccc23)c(C)c1,-,-,-,-,-,-
